Here are results for 7 compounds from PubChem BioAssay (NCATS).

Results filed as inconclusive are left out. Activity calls are given as the source filed them. Unless noted, calls come from the whole dose curve; as a rule, active = well fitted curve in either direction with a large enough effect (not every such curve was filed as active); inconclusive = small, poorly fitted or top-dose-only effect, or another doubt; inactive = flat fitted curve, though single readings scatter.

In test [1] the target is Lysosomal acid glucosylceramidase (Homo sapiens) (UniProt P04062). Briefly: Glucocerebrosidase-p2 (AID 348; in the data active = potency below about 10 µM; note: potency is the fitted concentration of half-maximal effect). Particulars: purified GBA, blue fluorogenic substrate, 40 min. A digest of the protocol: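 Normal human glucocerebrosidase (0.2 nM) with blue fluorogenic substrate (80 uM final) in citrate/phosphate pH 5.9 with 10mM sodium taurocholate, 0.01% tween-20; 40 min RT, NaOH/glycine stop; fluorescence Ex 365/Em 440; AC50 from a titration from 0.6 nM upwards.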
Chain of Lysosomal acid glucosylceramidase (Homo sapiens) (P04062 whole entry, looked up): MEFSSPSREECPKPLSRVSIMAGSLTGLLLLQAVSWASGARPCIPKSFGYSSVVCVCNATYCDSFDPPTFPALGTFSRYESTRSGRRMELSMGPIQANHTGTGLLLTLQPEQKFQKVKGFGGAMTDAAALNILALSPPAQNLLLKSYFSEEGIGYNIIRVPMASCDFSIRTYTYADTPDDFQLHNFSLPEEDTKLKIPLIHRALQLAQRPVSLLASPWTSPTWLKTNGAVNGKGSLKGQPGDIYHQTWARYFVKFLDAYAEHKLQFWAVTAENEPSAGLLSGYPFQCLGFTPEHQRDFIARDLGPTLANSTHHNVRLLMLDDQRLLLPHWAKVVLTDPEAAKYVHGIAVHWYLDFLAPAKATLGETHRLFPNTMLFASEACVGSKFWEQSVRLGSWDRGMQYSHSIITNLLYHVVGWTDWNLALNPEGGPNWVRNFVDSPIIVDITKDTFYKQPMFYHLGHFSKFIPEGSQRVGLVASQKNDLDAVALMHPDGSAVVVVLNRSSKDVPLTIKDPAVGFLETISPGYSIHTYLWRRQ

A short description of test [2]: AP1 Signaling Pathway (AID 357).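 Note: ME-180 reporter cells stimulated with EGF at its EC50 level; % is set by controls: 0 for no effect and ±100 for the full control effect.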 Particulars: ME-180 AP-1-bla reporter, EGF-induced, beta-lactamase ratio, 5 h; at 7.69 µM (top of the series) unless noted. A digest of the protocol:
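Read-out was the 460nm/530nm emission ratio (excitation 405nm) after CCF4 loading for 2.5 hours at room temperature. Cells carried an AP-1-driven beta-lactamase reporter, were stimulated with EC50 EGF plus compound for 5 hours, and AC50 values came from titrations.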

Test [3] can be described thus: NFAT Signaling Pathway (AID 444).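 Note: carbachol stimulus at about its EC50 of 1 µM final; % is set by controls: 0 for no effect and ±100 for the full control effect.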 Particulars: Jurkat NFAT-bla M1, carbachol, beta-lactamase ratio, 5 h; at 7.69 µM (top of the series) unless noted. A digest of the protocol:
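Jurkat cells with NFAT-driven β-lactamase reporter and co-expressed M1 receptor, stimulated with carbachol (final 1 uM, ~EC50), compound titration, 5 h at 37 °C. CCF4 loaded 1 h at RT; 460/530 nm ratio gave %activity and AC50.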

Test [4] in a line: Stat Signaling Pathway (AID 446).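 Note: ME-180 cervical cancer cells given 40 pM IL-6 alongside compound; SIE-controlled beta-lactamase reporter measured as 460/530 nm FRET emission ratio; % is set by controls: 0 for no effect and ±100 for the full control effect.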 Particulars: ME-180 SIE beta-lactamase reporter, IL-6 stimulated, 5 h; at 7.69 µM (top of the series) unless noted. A digest of the protocol:
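Compound effects on IL-6-induced STAT reporter activity were measured in ME-180 cells. After overnight culture, cells were co-treated with 40 pM IL-6 for 5 hrs before beta-lactamase substrate loading at room temperature.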

The target of test [5] is Glucocorticoid receptor (Homo sapiens) (UniProt P04150). Briefly: GR-EFC Redistribution (AID 451; calls by dose curve; note: potency is the fitted concentration of half-maximal effect). The conditions noted are these: CHO-K1 GR-EFC translocation, beta-gal luminescence, 2 h. A digest of the protocol: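 CHO-K1 cells expressing nuclear EA and GR-ED fragments of b-gal; compounds titrated up to 46 uM final, 2 h at 37 C. GR nuclear translocation read as complemented b-gal luminescence after 1 h RT detection.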
Chain of Glucocorticoid receptor (Homo sapiens) (P04150 whole entry, looked up, the tested form may be a part): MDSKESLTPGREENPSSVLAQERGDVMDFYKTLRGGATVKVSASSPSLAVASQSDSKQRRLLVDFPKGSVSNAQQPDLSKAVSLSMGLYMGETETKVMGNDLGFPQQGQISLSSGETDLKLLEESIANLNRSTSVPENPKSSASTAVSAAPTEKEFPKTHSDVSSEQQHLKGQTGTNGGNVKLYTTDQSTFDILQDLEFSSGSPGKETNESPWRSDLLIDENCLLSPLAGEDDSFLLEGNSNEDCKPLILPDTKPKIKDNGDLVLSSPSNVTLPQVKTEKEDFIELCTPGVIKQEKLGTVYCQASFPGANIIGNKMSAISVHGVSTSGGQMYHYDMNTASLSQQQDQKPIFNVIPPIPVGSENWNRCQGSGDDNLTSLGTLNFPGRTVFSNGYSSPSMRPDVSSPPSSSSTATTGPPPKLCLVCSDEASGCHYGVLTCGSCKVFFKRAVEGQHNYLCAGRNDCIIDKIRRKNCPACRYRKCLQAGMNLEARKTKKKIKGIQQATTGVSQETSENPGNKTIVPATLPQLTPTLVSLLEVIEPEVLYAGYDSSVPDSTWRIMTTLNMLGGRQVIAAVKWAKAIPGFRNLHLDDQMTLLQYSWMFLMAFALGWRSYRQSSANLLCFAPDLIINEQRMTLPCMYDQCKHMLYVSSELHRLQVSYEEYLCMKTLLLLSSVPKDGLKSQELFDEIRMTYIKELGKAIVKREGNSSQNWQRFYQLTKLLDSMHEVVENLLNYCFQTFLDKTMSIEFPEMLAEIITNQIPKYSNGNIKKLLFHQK

Test [6] concerns the target Mitogen-activated protein kinase 10 (Mus musculus) (UniProt Q61831). Briefly: JNK3 AlphaScreen Assay (AID 530).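 Note: kinase came from lysate of stimulated human HepG2 cells; signal reports phosphorylation of biotinylated GST-cJun 1-79 at Ser73 with 10 µM ATP; % is set by controls: 0 for no effect and ±100 for the full control effect.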 The conditions noted are these: JNK3 lysate, c-Jun phosphorylation; series mostly up to 57.1 µM. A digest of the protocol:
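Activity was read by AlphaScreen after JNK3-containing HepG2 lysate (cytokine pre-activated) phosphorylated biotinylated GST-cJun with 10 uM ATP at room temperature. Phospho-Ser73 cJun antibody with Protein-A acceptor beads provided detection.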
A general note: In Alpha technology, singlet oxygen from a donor bead excites a nearby acceptor bead.

Test [7] deals with 3',5'-cyclic-AMP phosphodiesterase 4B (Homo sapiens) (UniProt Q07343). Description: qHTS Assay for Inhibitors of PDE-IV (AID 607; active = well fitted activation curve with a large enough effect in the main read-out, with a control signal flat, not every such curve was filed as active; note: % of control where 0% means no effect). The conditions noted are these: HEK293 ACTOne CNG channel cells, membrane potential fluorescence; series mostly up to 22.9 µM. A digest of the protocol:
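ACTOne HEK293 cells carry a modified cAMP-gated CNG channel and express endogenous PDE4; plated 1000 cells/well, compounds up to 22.9 uM final. Membrane-potential dye fluorescence (ex 535/em 590) was read; parental cells received 10 uM forskolin + 100 uM RO 20-1724.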

In test [8] the target is Cytochrome P450 3A4 (Homo sapiens) (UniProt P08684). Description: qHTS Assay for Activators of Cytochrome P450 3A4 (AID 885; active = well fitted curve in the direction sought with a large enough effect; an effect the other way counts as inactive or inconclusive; note: nearly all actives have a fitted effect of over 65% in size; note: potency is the fitted concentration of half-maximal effect). The conditions noted are these: recombinant CYP3A4, Luciferin-PPXE luminescence, 60 min; series mostly up to 57.1 µM. A digest of the protocol:
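CYP3A4 activity: Luciferin-PPXE O-dealkylation, 25uM substrate, 200mM KPO4, RT throughout. Read-out is luciferase luminescence; higher values reflect activation.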
In general terms: qHTS replaces the single test concentration by a dilution series.

A short description of test [9]: qHTS Assay for Lipid Storage Modulators (AID 1519; calls by dose curve). Particulars: Drosophila S3 cells, BODIPY lipid droplet/cell ratio, laser cytometry, cells loaded with oleic acid; for activity change, negative = inhibition: at 57.5 µM (top of the series). A digest of the protocol: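 Cells seeded at 5,000 per well were treated with compounds over a concentration series and loaded with oleic acid (400 uM, as added). Lipid droplet fluorescence (488 nm excitation, 500-530 nm channel) was read by laser-scanning cytometry and normalized to 20 uM Triacsin C.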

Test [10] in a line: Primary qHTS for small molecule stabilizers of the endoplasmic reticulum resident proteome: Secreted ER Calcium Modulated Protein (SERCaMP) assay (AID 1508630; active = well fitted curve in the direction sought with a large enough effect; an effect the other way counts as inactive or inconclusive; note: % is set by controls: 0 for no effect and ±100 for the full control effect). The conditions noted are these: SH-SY5Y GLuc-SERCaMP (Gaussia luciferase released on ER calcium loss) secretion, thapsigargin, luminescence; series mostly up to 38.4 µM. A digest of the protocol:
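The SH-SY5Y reporter protocol was run at 3 concentrations up to 38.3 uM (primary) or 11 concentrations (follow-up): 16 h compound, 100 nM thapsigargin for 4 h, then extracellular luciferase luminescence.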

The target of test [11] is Cytochrome P450 3A4 (Homo sapiens) (UniProt P08684). Briefly: qHTS Assay for Inhibitors and Substrates of Cytochrome P450 3A4 (AID 884; active = well fitted curve in the direction sought with a large enough effect; an effect the other way counts as inactive or inconclusive; note: potency is the fitted concentration of half-maximal effect; nearly all actives have a fitted effect of over 50% in size). Particulars: recombinant CYP3A4, Luciferin-PPXE luminescence; series mostly up to 57.1 µM. A digest of the protocol:
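Luminescent readout of luciferin produced by CYP3A4 (20 nM) dealkylation of Luciferin-PPXE, 25 uM (its KM). NADPH-driven reaction ran 60 min at RT after 10 min compound preincubation; data scaled to 57 uM ketoconazole as 100% inhibition.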

The target in test [12] is Glucocorticoid receptor (Homo sapiens) (UniProt P04150). Description: GR-GFP Redistribution (AID 450;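 active = compounds whose dose series gives a full or clear partial fitted curve of increased nuclear translocation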; note: potency is the fitted concentration of half-maximal effect). The conditions noted are these: U2OS GR-GFP nuclear translocation, laser cytometry, 2 h.
Test [13] is described as follows: Confirmation and Secondary Assay for Modulators of Hemoglobin Beta Chain Splicing at IVS2 654 locus (AID 910; active = well fitted curve in the direction sought with a large enough effect; an effect the other way counts as inactive or inconclusive;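 note: HeLa cells stably carrying EGFP split by mutant beta-globin IVS2-654 intron; % of control where 0% means no effect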). The conditions noted are these: HeLa EGFP-654 splicing reporter, GFP fluorescence, 48 h; series mostly up to 38.3 µM. A digest of the protocol:
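HeLa cells stably expressing EGFP interrupted by β-globin IVS2-654 intron, seeded overnight in Opti-MEM/2% FCS, then treated 2 days at 37 °C. Restored splicing read as total peak GFP intensity per well by laser scanning cytometry (488 nm excitation, 500–520 nm emission); 500 nM antisense PNA as control.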

Test [14] in a line: Confirmation and Secondary Assay for Modulators of Hemoglobin Beta Chain Splicing at IVS2 705 locus (AID 930; active = well fitted curve in the direction sought with a large enough effect; an effect the other way counts as inactive or inconclusive;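 note: HeLa cells stably expressing the EGFP-705 splicing reporter; % of control where 0% means no effect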). Particulars: HeLa EGFP-705 splicing reporter, GFP fluorescence, 48 h; series mostly up to 38.3 µM. A digest of the protocol: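 Splice-correction reporter: EGFP cDNA split by beta-globin intron 2 bearing the 705 mutation, stably in HeLa. Compound incubation 2 days, 37C; fluorescent objects 5-250 µm summed per well.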

Test [15] concerns the target Ubiquitin carboxyl-terminal hydrolase 1 (Homo sapiens) (UniProt O94782). Briefly: Inhibitors of USP1/UAF1: Pilot qHTS (AID 504865; active = well fitted curve in the direction sought with a large enough effect; an effect the other way counts as inactive or inconclusive;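 note: rhodamine fluorescence freed from ubiquitin-rhodamine substrate followed over time; top concentration of the series differs between compounds; % is set by controls: 0 for no effect and ±100 for the full control effect; nearly all actives have a fitted effect of over 35% in size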). The conditions noted are these: purified USP1/UAF1, Ub-rhodamine cleavage fluorescence; series mostly up to 54.9 µM. A digest of the protocol:
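Enzyme-free wells gave the negative control, while test wells held 1nM USP1/UAF1 preincubated with compound for 15 min at room temperature. Ub-Rho at 150nM final started the reaction, and fluorescence at 480/540 nm was recorded kinetically.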

The nature of test [16]: qHTS Assay for Identification of Small Molecule Agonists for Hypoxia Response Element Signaling Pathway (AID 914; active = well fitted activation curve with a large enough effect in the signal ratio, with a control signal flat, not every such curve was filed as active; the % refers to the signal ratio; note: % of control where 0% means no effect). Particulars: ME-180 (cervical carcinoma) HRE-bla reporter, beta-lactamase ratio, CoCl2, 17 h; activation: stronger effect = higher value. A digest of the protocol: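 Cells were plated overnight, pin-dosed with compound in a titration series, co-stimulated with EC50 CoCl2 and incubated 17 hours at 37 degrees Celsius. CCF4 substrate was then loaded, and AC50 values came from the 460nm/530nm ratio.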

[17] abbreviates: measured here: cell count channel max response.
Where [18] appears, read: measured here: lipid channel max response.

Chain of 3',5'-cyclic-AMP phosphodiesterase 4B (Homo sapiens) (Q07343 whole entry, looked up): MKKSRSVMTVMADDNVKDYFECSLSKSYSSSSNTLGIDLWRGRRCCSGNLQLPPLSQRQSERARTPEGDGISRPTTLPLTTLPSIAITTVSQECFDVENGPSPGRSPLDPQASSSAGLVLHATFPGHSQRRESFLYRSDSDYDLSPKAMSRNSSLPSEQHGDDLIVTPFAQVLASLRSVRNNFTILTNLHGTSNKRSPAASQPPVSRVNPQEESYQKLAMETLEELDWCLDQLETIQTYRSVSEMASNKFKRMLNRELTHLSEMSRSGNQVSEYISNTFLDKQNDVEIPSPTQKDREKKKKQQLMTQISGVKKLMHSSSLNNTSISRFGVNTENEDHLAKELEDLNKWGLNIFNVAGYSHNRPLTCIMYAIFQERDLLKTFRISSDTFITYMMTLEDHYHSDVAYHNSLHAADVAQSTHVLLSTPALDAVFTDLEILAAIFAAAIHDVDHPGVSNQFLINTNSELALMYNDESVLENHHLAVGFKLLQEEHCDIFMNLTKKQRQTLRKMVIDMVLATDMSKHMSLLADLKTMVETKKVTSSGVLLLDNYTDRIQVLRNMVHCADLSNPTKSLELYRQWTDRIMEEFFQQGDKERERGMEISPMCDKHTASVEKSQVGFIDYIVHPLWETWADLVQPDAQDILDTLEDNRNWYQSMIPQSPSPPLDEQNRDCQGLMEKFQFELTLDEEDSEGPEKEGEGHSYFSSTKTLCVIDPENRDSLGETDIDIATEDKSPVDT
Chain of Cytochrome P450 3A4 (Homo sapiens) (P08684 whole entry, looked up): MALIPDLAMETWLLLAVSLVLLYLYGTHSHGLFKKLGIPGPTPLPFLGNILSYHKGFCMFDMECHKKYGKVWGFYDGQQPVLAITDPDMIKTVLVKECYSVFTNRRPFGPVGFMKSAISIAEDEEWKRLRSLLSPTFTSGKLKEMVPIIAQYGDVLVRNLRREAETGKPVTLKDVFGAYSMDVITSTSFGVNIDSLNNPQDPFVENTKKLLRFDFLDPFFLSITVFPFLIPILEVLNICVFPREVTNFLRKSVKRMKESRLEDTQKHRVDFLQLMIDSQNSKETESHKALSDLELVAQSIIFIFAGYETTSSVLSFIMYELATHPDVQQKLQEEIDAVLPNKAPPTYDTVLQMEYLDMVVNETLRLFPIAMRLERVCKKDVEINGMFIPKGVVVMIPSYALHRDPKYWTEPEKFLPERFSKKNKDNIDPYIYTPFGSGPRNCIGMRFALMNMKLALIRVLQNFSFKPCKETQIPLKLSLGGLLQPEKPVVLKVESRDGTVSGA
Chain of Ubiquitin carboxyl-terminal hydrolase 1 (Homo sapiens) (O94782 whole entry, looked up): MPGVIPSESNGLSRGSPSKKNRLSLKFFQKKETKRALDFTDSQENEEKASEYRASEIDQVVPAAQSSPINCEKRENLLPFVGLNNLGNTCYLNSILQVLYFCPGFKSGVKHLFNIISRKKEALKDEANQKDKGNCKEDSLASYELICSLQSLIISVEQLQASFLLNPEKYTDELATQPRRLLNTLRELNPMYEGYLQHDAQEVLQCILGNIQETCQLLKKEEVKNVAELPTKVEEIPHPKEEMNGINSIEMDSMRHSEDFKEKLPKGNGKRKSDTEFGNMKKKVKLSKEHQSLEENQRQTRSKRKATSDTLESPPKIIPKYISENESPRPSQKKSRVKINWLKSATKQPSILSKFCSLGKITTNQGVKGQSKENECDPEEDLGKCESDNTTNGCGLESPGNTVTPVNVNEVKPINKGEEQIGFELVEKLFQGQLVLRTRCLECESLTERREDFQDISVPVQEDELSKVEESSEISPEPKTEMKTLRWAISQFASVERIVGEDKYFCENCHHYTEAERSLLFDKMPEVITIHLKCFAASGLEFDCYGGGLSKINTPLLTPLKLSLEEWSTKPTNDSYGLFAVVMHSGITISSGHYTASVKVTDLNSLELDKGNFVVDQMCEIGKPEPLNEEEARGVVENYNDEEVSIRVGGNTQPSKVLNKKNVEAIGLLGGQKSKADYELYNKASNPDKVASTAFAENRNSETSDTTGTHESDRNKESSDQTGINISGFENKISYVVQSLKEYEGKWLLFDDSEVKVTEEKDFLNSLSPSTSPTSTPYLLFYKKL

Take `N#Cc1cccc(NC(=O)N2CC3(CCN(C(=O)c4cccc(F)c4)CC3)C2)c1`: the Potency in test [1] was > 11.4 µM (inactive); in test [5] it was > 46 µM (inactive); in [8], 10 µM (active). For the same compound, the activity change, negative = inhibition in test [2] is -1.48% (inactive); in test [3] it was 8.8% (inactive); in [9], 4.13% (inactive). Moreover, the activity, negative = inhibition in test [4] was -8.78% (inactive). Besides, the Potency entry in test [6] and in test [7] was “inactive” throughout. Moreover, the max response in [9] (setting [17]) came to 17%; in test [9] (setting [18]), 25.1%. Also, in test [10], the outcome was inactive.
As for `O=C(c1cnccn1)N1CCC[C@@]2(CCN(c3ccccn3)C2)C1`, the figures for the Potency in [1] and in test [5] were > 11.4 µM (inactive) and > 46 µM (inactive), respectively. Moreover, the activity change, negative = inhibition in test [2] is 7.84% (inactive); in [3], 0.825% (inactive); in test [9], 3.99% (inactive). Besides, the activity, negative = inhibition in test [4] is 0.945% (inactive). Besides, the Potency result in test [6], in [7] and in test [8] was “inactive” in each case. Moreover, the max response in test [9] (setting [17]) was 24.1%; in test [9] (setting [18]), 26.9%. Besides, in test [10], the result was inactive.
For `COc1ccc(C(=O)N2CCC[C@@]3(CCN(CC(C)C)C3)C2)cc1`, the Potency in test [1] is > 11.4 µM (inactive); in test [11] it was 7.94 µM (active). Also, the activity change, negative = inhibition in test [2] is -12.8% (inactive); in [3], -2.79% (inactive); in test [9], 2.82% (inactive). For the same compound, in test [4], the activity, negative = inhibition was -10.6% (inactive). Further, the Potency result in test [6] and in test [7] was “inactive” each time. The figures for the max response in [9] (setting [17]) and in test [9] (setting [18]) were 8.22% and 13.2%, respectively. In addition, in test [10], the outcome was inactive.
As to `Cn1cccc1C(=O)N1CCC[C@@]2(CCN(C(=O)Nc3cccc(C#N)c3)C2)C1`, the figures for the Potency in test [1] and in [5] were > 11.4 µM (inactive) and > 46 µM (inactive), respectively. Besides, the activity change, negative = inhibition in test [2] is -6.67% (inactive); in [3], 10.5% (inactive); in test [9] it was 5.85% (inactive). For the same compound, the activity, negative = inhibition in test [4] was -3.81% (inactive). Moreover, the Potency result in test [6], in test [7] and in [8] was “inactive” each time. Also, the max response is 14.3% in [9] (setting [17]) and 24.9% in test [9] (setting [18]). Besides, in test [10], the outcome was inactive.
Regarding `CC(C)NC(=O)N1CC2(CCN(C(=O)c3cccn3C)CC2)C1`, the Potency was > 11.4 µM (inactive) in test [1] and > 46 µM (inactive) in [5]. The activity change, negative = inhibition in test [2] was -10.8% (inactive); in [3], -17.2% (inactive); in test [9] it was 2.27% (inactive). Also, the Potency entry in [6] and in test [7] was “inactive” in each case. Further, the results for the max response in test [9] (setting [17]) and in test [9] (setting [18]) were 10.2% and 15.6%, respectively. Besides, the result in test [10] was inactive.
Turning to `Cc1cccc(CNc2cc(-c3cccnc3)ncn2)c1`, the Potency was > 11.4 µM (inactive) in test [1], > 46 µM (inactive) in test [12] and > 46 µM (inactive) in [5]. For the same compound, the values for the activity change, negative = inhibition in test [2], in [3] and in test [9] were -15.4% (inactive), -0.57% (inactive) and -14.1% (inactive), respectively. Besides, the Potency entry in [6], in test [7], in test [13] and in test [15] was “inactive” in each case. Further, the outcome in test [14] and in test [10] was inactive. The max response in [9] (setting [17]) is -10.4%; in test [9] (setting [18]), -22.1%.
Turning to `CS(=O)(=O)N1CCC2(CCCN(c3cccc(-c4ccccc4)c3)C2)CC1`, the Potency in test [1] is > 11.4 µM (inactive). Also, the activity change, negative = inhibition in [2] is -13.4% (inactive); in test [3], 0.269% (inactive); in test [9], -12% (inactive). The activity, negative = inhibition in test [4] was -0.955% (inactive). For the same compound, the Potency entry in test [6] was “inactive”. The activation in test [16] was -18.3% (inactive). The max response in test [9] (setting [17]) is 12.1%; in [9] (setting [18]) it was -3.01%. Further, the result in test [10] was inactive.
